# Results published in PubChem BioAssay AID1159580 (chemical genetic matrix, 2015).
# Where “and” joins values, the source holds several entries; their conditions need not be identical. Equal entries are not always repeated. Screen size: about 5,500 compounds; about 2,000 (36%) were called active. About 18% were inconclusive and are not listed. Rule as the data show it: active = normalized growth mostly below about 0.91 (no sharp cut-off); inconclusive = no clear call, values can overlap the other calls; inactive = mostly above about 0.92. The list shows a part of the results. Where a structure was tested more than once in an assay, its records may differ in their call.
# Assay: chemical genetic growth profiling, strain panel (AID 1159580);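 also: tested at 20 µM; growth read once vehicle control cultures reached saturation at 30 °C; 1 = growth at the plate median or of vehicle wells; lower values mean less growth of the strain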
# Settings: S. cerevisiae deletion strains, growth OD
structure (smiles),measurement,setting,value
C=CCCCCCCCCC(=O)O,normalized growth,"locus YAL021C, strain ccr4, stronger effect = lower value",0.996 (inactive) and 1 (inactive)
same,normalized growth,"locus YAL026C, strain drs2, stronger effect = lower value",0.984 (inactive) and 0.932 (inactive)
same,normalized growth,"locus YAL030W, strain snc1, stronger effect = lower value",0.973 (inactive) and 0.992 (inactive)
same,normalized growth,"locus YBL061C, strain skt5, stronger effect = lower value",0.968 (inactive) and 1 (inactive)
same,normalized growth,"locus YBR009C, strain hhf1, stronger effect = lower value",0.977 (inactive) and 0.983 (inactive)
same,normalized growth,"locus YBR023C, strain chs3, stronger effect = lower value",0.977 (inactive) and 0.985 (inactive)
same,normalized growth,"locus YBR171W, strain sec66, stronger effect = lower value",0.983 (inactive) and 0.976 (inactive)
same,normalized growth,"locus YBR231C, strain swc5, stronger effect = lower value",0.989 (inactive) and 1.01 (inactive)
same,normalized growth,"locus YBR279W, strain paf1, stronger effect = lower value",0.975 (inactive) and 0.985 (inactive)
same,normalized growth,"locus YCL011C, strain gbp2, stronger effect = lower value",0.978 (inactive) and 0.989 (inactive)
same,normalized growth,"locus YCL016C, strain dcc1, stronger effect = lower value",0.988 (inactive) and 0.992 (inactive)
same,normalized growth,"locus YCL061C, strain MRC1, stronger effect = lower value",0.99 (inactive) and 0.991 (inactive)
same,normalized growth,"locus YCL069W, strain vba3, stronger effect = lower value",0.989 (inactive) and 0.991 (inactive)
same,normalized growth,"locus YCR088W, strain abp1, stronger effect = lower value",0.978 (inactive) and 1 (inactive)
same,normalized growth,"locus YDL005C, strain med2, stronger effect = lower value",0.962 (inactive) and 1 (inactive)
same,normalized growth,"locus YDL040C, strain nat1, stronger effect = lower value",0.974 (inactive) and 0.994 (inactive)
same,normalized growth,"locus YDR001C, strain nth1, stronger effect = lower value",0.978 (inactive) and 1 (inactive)
same,normalized growth,"locus YDR069C, strain doa4, stronger effect = lower value",0.984 (inactive) and 0.997 (inactive)
same,normalized growth,"locus YDR137W, strain rgp1, stronger effect = lower value",0.988 (inactive) and 0.986 (inactive)
same,normalized growth,"locus YDR159W, strain sac3, stronger effect = lower value",1 (inactive) and 1.06 (inactive)
same,normalized growth,"locus YDR195W, strain ref2",1 (inactive) and 1.09 (inactive)
same,normalized growth,"locus YDR297W, strain sur2, stronger effect = lower value",0.978 (inactive) and 0.998 (inactive)
same,normalized growth,"locus YDR334W, strain swr1, stronger effect = lower value",0.988 (inactive) and 0.976 (inactive)
same,normalized growth,"locus YDR335W, strain msn5, stronger effect = lower value",0.981 (inactive) and 0.965 (inactive)
same,normalized growth,"locus YDR392W, strain spt3, stronger effect = lower value",0.898 (inactive) and 0.647 (active)
same,normalized growth,"locus YEL003W, strain gim4, stronger effect = lower value",0.984 (inactive) and 0.981 (inactive)
same,normalized growth,"locus YEL037C, strain rad23, stronger effect = lower value",0.969 (inactive) and 0.972 (inactive)
same,normalized growth,"locus YEL061C, strain CIN8 (second series), stronger effect = lower value",0.982 (inactive) and 0.992 (inactive)
same,normalized growth,"locus YER015W, strain faa2, stronger effect = lower value",0.985 (inactive) and 0.992 (inactive)
same,normalized growth,"locus YER016W, strain bim1, stronger effect = lower value",0.978 (inactive) and 0.985 (inactive)
same,normalized growth,"locus YER111C, strain swi4, stronger effect = lower value",0.981 (inactive) and 1 (inactive)
same,normalized growth,"locus YER155C, strain BEM2 (second series), stronger effect = lower value",0.977 (inactive) and 0.947 (inactive)
same,normalized growth,"locus YFR010W, strain ubp6, stronger effect = lower value",1.02 (inactive) and 0.951 (inactive)
same,normalized growth,"locus YGL167C, strain pmr1, stronger effect = lower value",0.961 (inactive) and 0.995 (inactive)
same,normalized growth,"locus YGL173C, strain kem1, stronger effect = lower value",0.984 (inactive) and 0.975 (inactive)
same,normalized growth,"locus YGL227W, strain vid30, stronger effect = lower value",0.97 (inactive) and 1 (inactive)
same,normalized growth,"locus YGL240W, strain doc1, stronger effect = lower value",0.976 (inactive) and 0.911 (inactive)
same,normalized growth,"locus YGL253W, strain hxk2, stronger effect = lower value",0.983 (inactive) and 0.978 (inactive)
same,normalized growth,"locus YHR013C, strain ard1, stronger effect = lower value",1.21 [resistant] (active) and 0.965 (inactive)
same,normalized growth,"locus YHR027C, strain rpn1, stronger effect = lower value",0.981 (inactive) and 0.971 (inactive)
same,normalized growth,"locus YHR030C, strain SLT2, stronger effect = lower value",0.948 (inactive) and 0.105 (active)
same,normalized growth,"locus YHR079C, strain IRE1, stronger effect = lower value",0.979 (inactive) and 0.111 (active)
same,normalized growth,"locus YHR142W, strain chs7, stronger effect = lower value",1.01 (inactive) and 0.926 (inactive)
same,normalized growth,"locus YJL092W, strain hpr5, stronger effect = lower value",0.979 (inactive) and 0.99 (inactive)
same,normalized growth,"locus YJL095W, strain BCK1 (second series), stronger effect = lower value",0.98 (inactive) and 0.996 (inactive)
same,normalized growth,"locus YJL095W, strain BCK1, stronger effect = lower value",0.974 (inactive) and 0.136 (active)
same,normalized growth,"locus YJL115W, strain asf1, stronger effect = lower value",0.974 (inactive) and 0.969 (inactive)
same,normalized growth,"locus YJL129C, strain trk1, stronger effect = lower value",0.984 (inactive) and 0.778 (active)
same,normalized growth,"locus YJL154C, strain vps35, stronger effect = lower value",0.978 (inactive) and 0.995 (inactive)
same,normalized growth,"locus YJL164C, strain tpk1, stronger effect = lower value",0.973 (inactive) and 0.929 (inactive)
same,normalized growth,"locus YJL166W, strain qcr8, stronger effect = lower value",0.993 (inactive) and 0.959 (inactive)
same,normalized growth,"locus YJL187C, strain SWE1, stronger effect = lower value",0.979 (inactive) and 0.99 (inactive)
same,normalized growth,"locus YJR066W, strain TOR1, stronger effect = lower value",0.928 (inactive) and 0.0525 (active)
same,normalized growth,"locus YKL160W, strain elf1, stronger effect = lower value",0.997 (inactive) and 0.97 (inactive)
same,normalized growth,"locus YKR026C, strain gcn3, stronger effect = lower value",0.951 (inactive) and 0.98 (inactive)
same,normalized growth,"locus YKR091W, strain srl3, stronger effect = lower value",0.986 (inactive) and 0.997 (inactive)
same,normalized growth,"locus YLL001W, strain dnm1, stronger effect = lower value",0.978 (inactive) and 0.993 (inactive)
same,normalized growth,"locus YLL026W, stronger effect = lower value",0.975 (inactive) and 0.996 (inactive)
same,normalized growth,"locus YLL041C, strain sdh2, stronger effect = lower value",0.992 (inactive) and 0.988 (inactive)
same,normalized growth,"locus YLR027C, strain aat2, stronger effect = lower value",0.987 (inactive) and 0.983 (inactive)
same,normalized growth,"locus YLR113W, strain HOG1, stronger effect = lower value",1.1 (inactive) and 0.156 (active)
same,normalized growth,"locus YLR221C, strain rsa3, stronger effect = lower value",0.984 (inactive) and 0.937 (inactive)
same,normalized growth,"locus YLR258W, strain gsy2, stronger effect = lower value",0.981 (inactive) and 1.01 (inactive)
same,normalized growth,"locus YLR262C, strain YPT6 (second series), stronger effect = lower value",0.978 (inactive) and 0.977 (inactive)
same,normalized growth,"locus YLR320W, strain mms22, stronger effect = lower value",0.998 (inactive) and 0.925 (inactive)
same,normalized growth,"locus YLR342W, strain FKS1, stronger effect = lower value",0.98 (inactive) and 0.989 (inactive)
same,normalized growth,"locus YLR357W, strain rsc2, stronger effect = lower value",0.948 (inactive) and 0.927 (inactive)
same,normalized growth,"locus YLR370C, strain arc18, stronger effect = lower value",0.987 (inactive) and 1 (inactive)
same,normalized growth,"locus YLR384C, strain iki3, stronger effect = lower value",0.968 (inactive) and 0.985 (inactive)
same,normalized growth,"locus YML120C, strain ndi1, stronger effect = lower value",0.997 (inactive) and 0.931 (inactive)
same,normalized growth,"locus YMR058W, strain fet3, stronger effect = lower value",0.981 (inactive) and 0.952 (inactive)
same,normalized growth,"locus YMR125W, strain sto1, stronger effect = lower value",0.938 (inactive) and 0.956 (inactive)
same,normalized growth,"locus YMR129W, stronger effect = lower value",0.993 (inactive) and 0.997 (inactive)
same,normalized growth,"locus YMR205C, strain PFK2, stronger effect = lower value",0.966 (inactive) and 1.04 (inactive)
same,normalized growth,"locus YMR231W, strain pep5, stronger effect = lower value",0.97 (inactive) and 0.951 (inactive)
same,normalized growth,"locus YNL071W, strain lat1, stronger effect = lower value",0.982 (inactive) and 0.953 (inactive)
same,normalized growth,"locus YNL183C, strain NPR1, stronger effect = lower value",0.933 (inactive) and 0.0268 (active)
same,normalized growth,"locus YNL209W, strain ssb2, stronger effect = lower value",0.979 (inactive) and 0.984 (inactive)
same,normalized growth,"locus YNL248C, strain rpa49, stronger effect = lower value",1.01 (inactive) and 0.852 (active)
same,normalized growth,"locus YNL322C, strain KRE1 (second series), stronger effect = lower value",0.981 (inactive) and 0.991 (inactive)
same,normalized growth,"locus YNR049C, strain mso1, stronger effect = lower value",0.979 (inactive) and 0.992 (inactive)
same,normalized growth,"locus YOR001W, strain rrp6, stronger effect = lower value",0.987 (inactive) and 0.93 (inactive)
same,normalized growth,"locus YOR070C, strain gyp1, stronger effect = lower value",0.974 (inactive) and 0.975 (inactive)
same,normalized growth,"locus YOR080W, strain dia2, stronger effect = lower value",0.965 (inactive) and 0.987 (inactive)
same,normalized growth,"locus YOR083W, strain WHI5, stronger effect = lower value",1.01 (inactive) and 0.909 (inactive)
same,normalized growth,"locus YOR106W, strain vam3, stronger effect = lower value",1.01 (inactive) and 0.925 (inactive)
same,normalized growth,"locus YOR231W, strain MKK1, stronger effect = lower value",0.953 (inactive) and 0.105 (active)
same,normalized growth,"locus YOR265W, strain rbl2, stronger effect = lower value",0.981 (inactive) and 0.986 (inactive)
same,normalized growth,"locus YOR270C, strain vph1, stronger effect = lower value",1.01 (inactive) and 0.771 (active)
same,normalized growth,"locus YOR290C, strain snf2, stronger effect = lower value",0.992 (inactive) and 0.916 (inactive)
same,normalized growth,"locus YPL051W, strain arl3, stronger effect = lower value",0.986 (inactive) and 0.967 (inactive)
same,normalized growth,"locus YPL078C, strain atp4, stronger effect = lower value",0.982 (inactive) and 0.88 (active)
same,normalized growth,"locus YPL106C, strain sse1, stronger effect = lower value",0.988 (inactive) and 1.04 (inactive)
same,normalized growth,"locus YPL240C, strain hsp82, stronger effect = lower value",0.986 (inactive) and 1 (inactive)
same,normalized growth,"locus YPL256C, strain CLN2, stronger effect = lower value",1.01 (inactive) and 0.114 (active)
